The values that follow come from PubChem BioAssay (EPA / NIEHS).

A short description of assay [1]: ATG_GAL4_TRANS: Attagene TRANS-FACTORIAL HepG2 Assay for GAL4 (Internal Marker) (AID 2282976; active = hit-call score of the fitted dose curve at least 0.9, where 1 is the maximum). Particulars: HepG2 Attagene TRANS GAL4 internal marker reporter. Put shortly:
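In transfected human HepG2 liver cells dosed 24 h, GAL4 reporter mRNA serves as a baseline marker. Detection by RT-PCR with fluorescent capillary electrophoresis, activity fitted upward relative to DMSO.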

For assay [2], the target named is Estrogen-related receptor gamma (Homo sapiens) (UniProt P62508). Kind of assay: ATG_ERRg_TRANS: Attagene TRANS-FACTORIAL HepG2 Assay for human Estrogen-Related Receptor gamma (ERRg) (AID 2282977; active = hit-call score of the fitted dose curve at least 0.9, where 1 is the maximum;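 note: hits increase reporter signal over DMSO so potencies reflect activators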). Particulars: HepG2 Attagene TRANS reporter, ERRg transactivation. Put shortly: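 Transient HepG2 transfectants, 24 h compound exposure, GAL4-UAS reporter mRNA by RT-PCR/6-FAM labelling/capillary electrophoresis; positive direction vs DMSO.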
Estrogen-related receptor gamma (Homo sapiens), sequence (P62508 whole entry, looked up, the tested form may be a part): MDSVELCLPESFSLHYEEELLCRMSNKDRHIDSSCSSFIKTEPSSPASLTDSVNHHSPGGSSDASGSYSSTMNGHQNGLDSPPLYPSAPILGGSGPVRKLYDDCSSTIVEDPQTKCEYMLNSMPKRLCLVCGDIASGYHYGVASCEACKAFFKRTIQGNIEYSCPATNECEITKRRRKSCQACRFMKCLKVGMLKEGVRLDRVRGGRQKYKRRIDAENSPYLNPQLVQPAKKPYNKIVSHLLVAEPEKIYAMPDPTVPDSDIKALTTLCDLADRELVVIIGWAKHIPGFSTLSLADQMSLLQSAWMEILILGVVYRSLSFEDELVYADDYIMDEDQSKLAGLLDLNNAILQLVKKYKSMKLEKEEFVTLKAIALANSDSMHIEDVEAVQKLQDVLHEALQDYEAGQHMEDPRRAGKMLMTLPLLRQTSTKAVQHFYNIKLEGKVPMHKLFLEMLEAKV

Assay [3] deals with Glucocorticoid receptor (Homo sapiens) (UniProt P04150). Put plainly: ATG_GR_TRANS: Attagene TRANS-FACTORIAL HepG2 Assay for human Glucocorticoid Receptor (GR) (AID 2282978; active = hit-call score of the fitted dose curve at least 0.9, where 1 is the maximum;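 note: activators score as hits since higher reporter transcript over DMSO is fitted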). Particulars: HepG2 Attagene TRANS GR reporter, mRNA transcription. Put shortly:
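Multiplexed TRANS reporter system, HepG2; 24 h exposure; RNA → oligo(dT) RT → reporter-specific PCR → 6-FAM primer extension → HpaI cut → CE fluorescence. Gain-of-signal vs DMSO.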

The target of assay [4] is Oxysterols receptor LXR-alpha (Homo sapiens) (UniProt Q13133). Put plainly: ATG_LXRa_TRANS: Attagene TRANS-FACTORIAL HepG2 Assay for human Liver X Receptor alpha (LXRa) (AID 2282980; active = hit-call score of the fitted dose curve at least 0.9, where 1 is the maximum). Particulars: HepG2 Attagene TRANS reporter, LXRa transactivation. In a few lines:
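Chemical-induced reporter mRNA measured by RT-PCR with fluorescent labelling and capillary electrophoresis after 24 h dosing of transiently transfected HepG2 cells expressing exogenous NR-Gal4 chimeras; increases scored against DMSO baseline.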

In assay [5] the target is Oxysterols receptor LXR-beta (Homo sapiens) (UniProt P55055). Put plainly: ATG_LXRb_TRANS: Attagene TRANS-FACTORIAL HepG2 Assay for human Liver X Receptor beta (LXRb) (AID 2282981; active = hit-call score of the fitted dose curve at least 0.9, where 1 is the maximum). Particulars: HepG2 Attagene TRANS GAL4-LXRb reporter, mRNA. In a few lines: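 Gain-of-signal mRNA reporter endpoint, DMSO as negative control. Transiently transfected HepG2 cells carrying the NR-Gal4 chimera and GAL4-UAS reporter units were treated 24 h; transcripts quantified by RT-PCR and capillary electrophoresis fluorescence.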
Oxysterols receptor LXR-beta (Homo sapiens), sequence (P55055 whole entry, looked up, the tested form may be a part): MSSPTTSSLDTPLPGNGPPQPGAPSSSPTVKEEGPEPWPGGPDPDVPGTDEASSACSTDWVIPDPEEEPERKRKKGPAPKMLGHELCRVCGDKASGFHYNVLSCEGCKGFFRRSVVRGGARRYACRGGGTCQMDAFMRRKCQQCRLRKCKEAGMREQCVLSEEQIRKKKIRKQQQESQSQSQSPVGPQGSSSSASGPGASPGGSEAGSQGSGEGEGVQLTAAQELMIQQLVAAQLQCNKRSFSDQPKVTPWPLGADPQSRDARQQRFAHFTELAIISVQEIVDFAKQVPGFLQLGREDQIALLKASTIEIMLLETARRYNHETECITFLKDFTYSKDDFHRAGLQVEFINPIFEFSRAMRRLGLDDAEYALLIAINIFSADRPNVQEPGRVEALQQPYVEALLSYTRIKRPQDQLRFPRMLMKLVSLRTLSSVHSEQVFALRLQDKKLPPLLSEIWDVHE

For assay [6], the target named is Hepatocyte nuclear factor 4-alpha (Homo sapiens) (UniProt P41235). Kind of assay: ATG_HNF4a_TRANS: Attagene TRANS-FACTORIAL HepG2 Assay for human Hepatocyte Nuclear Factor 4 alpha (HNF4a) (AID 2282982; active = hit-call score of the fitted dose curve at least 0.9, where 1 is the maximum). Particulars: HepG2 HNF4a transactivation reporter, mRNA readout. Put shortly:
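Gain-of-signal mRNA induction, relative to DMSO vehicle, was read after 24 h compound treatment of HepG2 cells bearing transfected GAL4-UAS reporters. Detection used RT-PCR, 6-FAM primer extension and capillary electrophoresis.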

Assay [7] can be described thus: ATG_M_06_TRANS: Attagene TRANS-FACTORIAL HepG2 Assay for M06 Transcription Factor (Internal Marker) (AID 2282983; active = hit-call score of the fitted dose curve at least 0.9, where 1 is the maximum). Particulars: HepG2 Attagene TRANS M06 internal marker reporter. In a few lines: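 Cells: HepG2, transient multi-reporter transfection. Exposure: 24 h. Detection: RT-PCR, 6-FAM labelling, HpaI digestion (2 h, 37 °C), capillary electrophoresis. Baseline: DMSO.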

Assay [8] can be described thus: ATG_M_32_TRANS: Attagene TRANS-FACTORIAL HepG2 Assay for M32 Transcription Factor (Internal Marker) (AID 2282984; active = hit-call score of the fitted dose curve at least 0.9, where 1 is the maximum;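 note: transcript level of a background control reporter unit measured by RT-PCR and capillary electrophoresis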). Particulars: HepG2 Attagene TRANS M32 internal marker reporter. In a few lines: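 Capillary electrophoresis of 6-FAM-labelled reporter fragments gives the signal; data fitted for gain over DMSO negative control. Source: HepG2 cells bearing transient multiple reporter transcription units, 24 h exposure.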

Assay [9] deals with Transcriptional activator Myb (Homo sapiens) (UniProt P10242). Kind of assay: ATG_Myb_CIS: Attagene CIS-FACTORIAL HepG2 Assay for human Myeloblastosis (Myb) Proto-Oncogene Transcription Factor (AID 2282986). Particulars: HepG2 Attagene CIS-FACTORIAL Myb reporter transcription; actives raise or lower the signal. In a few lines:
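Endogenous transcription factor activity at a Myb-responsive cis element is reported in human liver HepG2 cells after 24 h chemical treatment. Reporter mRNA is detected by RT-PCR and capillary electrophoresis fluorescence, with DMSO as baseline.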

The target in assay [10] is Nuclear respiratory factor 1 (Homo sapiens) (UniProt Q16656). Kind of assay: ATG_NRF1_CIS: Attagene CIS-FACTORIAL HepG2 Assay for human Nuclear Respiratory Factor 1 (NRF1) Orphan Gene (AID 2282987). Particulars: HepG2 NRF1 cis-element reporter, Attagene multiplex; actives raise or lower the signal. In a few lines: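 Human hepatoma HepG2 cells carrying transfected promoter-regulated reporter units were incubated with test chemicals for 24 h. Reporter transcripts were measured by RT-PCR plus capillary electrophoresis, and endpoints derived by bidirectional fitting with DMSO as baseline.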
Nuclear respiratory factor 1 (Homo sapiens), sequence (Q16656 whole entry, looked up): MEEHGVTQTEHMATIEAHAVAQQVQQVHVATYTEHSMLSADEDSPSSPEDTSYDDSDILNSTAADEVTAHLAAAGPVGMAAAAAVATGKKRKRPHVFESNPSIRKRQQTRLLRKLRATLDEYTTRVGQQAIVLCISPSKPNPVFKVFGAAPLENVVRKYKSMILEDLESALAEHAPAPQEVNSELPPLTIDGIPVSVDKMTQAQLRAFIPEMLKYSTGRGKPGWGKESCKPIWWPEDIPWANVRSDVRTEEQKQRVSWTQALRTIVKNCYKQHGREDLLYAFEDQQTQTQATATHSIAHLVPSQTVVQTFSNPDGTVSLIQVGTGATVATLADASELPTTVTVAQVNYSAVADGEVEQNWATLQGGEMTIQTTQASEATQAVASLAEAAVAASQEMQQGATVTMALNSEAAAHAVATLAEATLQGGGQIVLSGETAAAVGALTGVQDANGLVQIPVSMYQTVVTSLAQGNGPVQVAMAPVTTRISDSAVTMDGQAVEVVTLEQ

Assay [11] concerns the target Myc proto-oncogene protein (Homo sapiens) (UniProt P01106). Put plainly: ATG_Myc_CIS: Attagene CIS-FACTORIAL HepG2 Assay for human Myelocytomatosis (Myc) Proto-Oncogene Transcription Factor (AID 2282990). Particulars: HepG2, Attagene cis-reporter transcription factor activity; actives raise or lower the signal. In a few lines:
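Fluorescence intensity of reporter-specific cDNA fragments, separated by capillary electrophoresis, gives the signal. Transfected HepG2 cells carrying cis-promoter reporter constructs are incubated with compound for 24 h; DMSO serves as baseline.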

Assay [12] is described as follows: ATG_NF_kB_CIS: Attagene CIS-FACTORIAL HepG2 Assay for human Nuclear Factor Kappa B (NF-kB) (AID 2282991). Particulars: HepG2 Attagene cis-factorial NF-kB reporter mRNA; actives raise or lower the signal. In a few lines: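 Multiplexed cis-reporter assay in transiently transfected HepG2. 24 h treatment; RNA isolated, RT-PCR, labelled fragments resolved by CE. DMSO baseline.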

Assay [13] is described as follows: ATG_NRF2_ARE_CIS: Attagene CIS-FACTORIAL HepG2 Assay for human Nuclear Factor Erythroid 2 Related Factor 2 (NFR2) response to Antioxidant Response Elements (ARE) (AID 2282992).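 For AC50: reporter mRNA level measured by RT-PCR and capillary electrophoresis fluorescence.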 Particulars: HepG2 Attagene ARE/NRF2 reporter, transcription factor activity; actives raise or lower the signal. Put shortly: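 HepG2 cells transiently transfected with multiplexed cis-regulated reporter transcription units measure endogenous transcription factor activity. Reporter mRNA at 24 h is quantified by RT-PCR, fluorescent labelling and capillary electrophoresis, with bidirectional fitting relative to DMSO.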

Assay [14] can be described thus: ATG_Oct_MLP_CIS: Attagene CIS-FACTORIAL HepG2 Assay for human Octamer-Binding Transcription Factor (Oct) (AID 2282993). Particulars: HepG2 Attagene cis-factorial Oct reporter, mRNA; actives raise or lower the signal. In a few lines: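 HepG2 cells transiently transfected with cis-promoter-driven multiplexed reporter transcription units, dosed for 24 h. Reporter mRNA quantified by RT-PCR, fluorescent labelling, HpaI digestion and capillary electrophoresis; bidirectional fits versus DMSO baseline.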

In assay [15] the target is Cellular tumor antigen p53 (Homo sapiens) (UniProt P04637). Kind of assay: ATG_p53_CIS: Attagene CIS-FACTORIAL HepG2 Assay for human p53 Transcription Factor (AID 2282994). Particulars: HepG2 p53 cis-element reporter, Attagene mRNA; actives raise or lower the signal. Put shortly:
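HepG2 cells transiently transfected with multiplexed cis-regulated reporter transcription units read endogenous TF activity. After 24 h compound exposure, reporter mRNA was quantified by RT-PCR, fluorescent labelling, HpaI digestion and capillary electrophoresis; bidirectional fits versus DMSO baseline.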

Assay [16] can be described thus: BSK_3C_TissueFactor: BioMAP Diversity Plus: 3C Assay for Tissue Factor Biomarker Activity (AID 2282997). Particulars: BioMAP 3C HUVEC, tissue factor biomarker readout; actives raise or lower the signal. In a few lines: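 Dosing of human umbilical vein endothelial cells preceded a 24 h incubation. Tissue Factor was then read by ELISA, with increases and decreases both scored relative to DMSO controls.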

Assay [17] in a line: BSK_3C_uPAR: BioMAP Diversity Plus: 3C Assay for Urokinase-type plasminogen activator receptor (uPAR) Biomarker Activity (AID 2282998). Particulars: BioMAP 3C HUVEC, uPAR biomarker ELISA; actives raise or lower the signal. Put shortly: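 Human umbilical vein endothelial primary cells were exposed to test chemical for 24 h. Cell-surface uPAR was then quantified by ELISA, and responses were fitted bidirectionally against DMSO as negative control and baseline.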
Background: An ELISA detects its analyte on a solid surface through an enzyme-linked reagent.

In assay [18] the target is Bile acid receptor (Homo sapiens) (UniProt Q96RI1). Kind of assay: ATG_FXR_TRANS: Attagene TRANS-FACTORIAL HepG2 Assay for Farnesoid X Receptor (FXR) (AID 2282979; active = hit-call score of the fitted dose curve at least 0.9, where 1 is the maximum;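 note: hits raise reporter mRNA above DMSO so AC50 marks FXR activation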). Particulars: HepG2 Attagene TRANS FXR-GAL4 reporter transcription. Put shortly:
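Reporter transcripts from transfected HepG2 cells were measured 24 h after dosing, using RT-PCR with capillary electrophoresis of 6-FAM-labelled fragments. The read-out reflects activity of exogenous FXR-Gal4 chimera on GAL4-UAS units, with induction relative to DMSO.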

The target in assay [19] is Nuclear receptor subfamily 4 group A member 2 (Homo sapiens) (UniProt P43354). Put plainly: ATG_NURR1_TRANS: Attagene TRANS-FACTORIAL HepG2 Assay for human Nuclear Receptor Related Protein 1 (NURR1) (AID 2282985; active = hit-call score of the fitted dose curve at least 0.9, where 1 is the maximum). Particulars: HepG2 Attagene TRANS reporter, mRNA readout. In a few lines: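 HepG2 / transient MRTU transfection / 24 h compound exposure / RT-PCR + CE fluorescence of reporter mRNA / gain-of-signal vs DMSO.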

Values joined by “and” are separate entries in the source; they are usually repeats but may differ in a detail not shown here. Identical values can stand only once. Results filed as inconclusive are left out. Where a structure was tested more than once in an assay, its records may differ in their call. Active and inactive are the calls of the source. Rule for the calls, unless noted: active = hit-call score of the fitted dose curve at least 0.9, where 1 is the maximum; inactive = score below 0.9.

Oxysterols receptor LXR-alpha (Homo sapiens), sequence (Q13133 whole entry, looked up, the tested form may be a part): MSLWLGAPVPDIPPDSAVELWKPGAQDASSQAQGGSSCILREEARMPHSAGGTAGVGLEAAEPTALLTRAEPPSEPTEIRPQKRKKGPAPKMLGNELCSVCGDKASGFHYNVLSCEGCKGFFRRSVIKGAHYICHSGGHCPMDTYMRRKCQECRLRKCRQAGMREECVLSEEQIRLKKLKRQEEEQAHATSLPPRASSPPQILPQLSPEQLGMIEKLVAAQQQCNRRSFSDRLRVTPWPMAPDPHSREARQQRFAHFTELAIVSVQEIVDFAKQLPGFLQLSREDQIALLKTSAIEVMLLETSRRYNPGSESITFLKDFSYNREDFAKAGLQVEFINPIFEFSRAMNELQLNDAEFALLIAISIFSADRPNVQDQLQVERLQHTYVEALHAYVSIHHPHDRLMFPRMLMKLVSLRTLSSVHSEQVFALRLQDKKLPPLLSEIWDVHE
Transcriptional activator Myb (Homo sapiens), sequence (P10242 whole entry, looked up): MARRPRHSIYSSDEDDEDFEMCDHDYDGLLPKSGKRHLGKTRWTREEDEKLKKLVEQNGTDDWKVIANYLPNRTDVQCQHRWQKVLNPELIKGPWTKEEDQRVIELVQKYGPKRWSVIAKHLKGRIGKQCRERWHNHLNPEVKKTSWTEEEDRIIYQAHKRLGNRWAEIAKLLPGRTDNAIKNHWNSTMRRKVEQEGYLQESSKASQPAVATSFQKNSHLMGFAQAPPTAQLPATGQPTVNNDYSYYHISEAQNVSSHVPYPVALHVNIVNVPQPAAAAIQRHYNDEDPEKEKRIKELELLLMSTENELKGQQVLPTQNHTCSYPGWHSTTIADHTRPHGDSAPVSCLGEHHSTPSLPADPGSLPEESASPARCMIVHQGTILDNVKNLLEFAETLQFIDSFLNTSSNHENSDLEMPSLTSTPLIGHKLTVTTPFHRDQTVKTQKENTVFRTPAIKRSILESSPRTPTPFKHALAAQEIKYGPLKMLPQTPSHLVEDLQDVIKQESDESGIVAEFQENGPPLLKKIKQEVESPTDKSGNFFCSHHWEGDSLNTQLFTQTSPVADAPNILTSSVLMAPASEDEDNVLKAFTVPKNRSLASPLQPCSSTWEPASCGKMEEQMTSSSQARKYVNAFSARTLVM
Bile acid receptor (Homo sapiens), sequence (Q96RI1 whole entry, looked up, the tested form may be a part): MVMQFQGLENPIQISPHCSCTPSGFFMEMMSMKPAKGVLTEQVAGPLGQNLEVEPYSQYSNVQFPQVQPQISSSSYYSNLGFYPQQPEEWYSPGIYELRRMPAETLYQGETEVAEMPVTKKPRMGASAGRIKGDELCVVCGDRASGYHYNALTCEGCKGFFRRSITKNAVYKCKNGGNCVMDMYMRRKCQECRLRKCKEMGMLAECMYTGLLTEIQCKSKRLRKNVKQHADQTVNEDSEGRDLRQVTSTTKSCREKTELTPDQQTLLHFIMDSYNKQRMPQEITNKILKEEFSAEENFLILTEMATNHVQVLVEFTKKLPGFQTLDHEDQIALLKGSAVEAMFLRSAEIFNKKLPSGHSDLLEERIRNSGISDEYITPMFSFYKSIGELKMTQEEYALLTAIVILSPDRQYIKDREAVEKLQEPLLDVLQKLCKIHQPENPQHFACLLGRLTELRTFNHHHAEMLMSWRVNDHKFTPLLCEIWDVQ
Myc proto-oncogene protein (Homo sapiens), sequence (P01106 whole entry, looked up, the tested form may be a part): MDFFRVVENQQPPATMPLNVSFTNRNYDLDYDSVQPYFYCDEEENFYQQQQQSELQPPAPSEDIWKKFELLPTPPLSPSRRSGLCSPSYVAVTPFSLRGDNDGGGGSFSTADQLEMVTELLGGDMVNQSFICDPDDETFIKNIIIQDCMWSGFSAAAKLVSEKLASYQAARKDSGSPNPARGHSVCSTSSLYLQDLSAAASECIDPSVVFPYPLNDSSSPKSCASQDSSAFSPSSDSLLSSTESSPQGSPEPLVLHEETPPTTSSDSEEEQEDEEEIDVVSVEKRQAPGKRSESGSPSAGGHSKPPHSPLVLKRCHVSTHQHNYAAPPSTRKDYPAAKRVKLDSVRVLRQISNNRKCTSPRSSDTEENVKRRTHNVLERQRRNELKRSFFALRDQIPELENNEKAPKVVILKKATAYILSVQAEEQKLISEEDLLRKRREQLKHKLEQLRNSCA
Hepatocyte nuclear factor 4-alpha (Homo sapiens), sequence (P41235 whole entry, looked up, the tested form may be a part): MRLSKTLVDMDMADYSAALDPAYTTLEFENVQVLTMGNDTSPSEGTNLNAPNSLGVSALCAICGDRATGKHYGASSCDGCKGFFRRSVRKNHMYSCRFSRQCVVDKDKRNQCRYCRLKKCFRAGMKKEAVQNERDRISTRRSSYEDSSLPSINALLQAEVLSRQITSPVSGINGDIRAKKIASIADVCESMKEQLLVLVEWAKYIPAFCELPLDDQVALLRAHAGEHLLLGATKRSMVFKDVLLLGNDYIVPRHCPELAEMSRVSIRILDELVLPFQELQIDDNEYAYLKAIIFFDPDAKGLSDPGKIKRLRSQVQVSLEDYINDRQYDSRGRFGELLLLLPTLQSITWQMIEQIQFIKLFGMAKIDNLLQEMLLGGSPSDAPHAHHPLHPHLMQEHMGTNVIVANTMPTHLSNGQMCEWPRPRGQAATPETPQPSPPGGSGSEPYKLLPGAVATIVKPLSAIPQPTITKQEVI
Glucocorticoid receptor (Homo sapiens), sequence (P04150 whole entry, looked up): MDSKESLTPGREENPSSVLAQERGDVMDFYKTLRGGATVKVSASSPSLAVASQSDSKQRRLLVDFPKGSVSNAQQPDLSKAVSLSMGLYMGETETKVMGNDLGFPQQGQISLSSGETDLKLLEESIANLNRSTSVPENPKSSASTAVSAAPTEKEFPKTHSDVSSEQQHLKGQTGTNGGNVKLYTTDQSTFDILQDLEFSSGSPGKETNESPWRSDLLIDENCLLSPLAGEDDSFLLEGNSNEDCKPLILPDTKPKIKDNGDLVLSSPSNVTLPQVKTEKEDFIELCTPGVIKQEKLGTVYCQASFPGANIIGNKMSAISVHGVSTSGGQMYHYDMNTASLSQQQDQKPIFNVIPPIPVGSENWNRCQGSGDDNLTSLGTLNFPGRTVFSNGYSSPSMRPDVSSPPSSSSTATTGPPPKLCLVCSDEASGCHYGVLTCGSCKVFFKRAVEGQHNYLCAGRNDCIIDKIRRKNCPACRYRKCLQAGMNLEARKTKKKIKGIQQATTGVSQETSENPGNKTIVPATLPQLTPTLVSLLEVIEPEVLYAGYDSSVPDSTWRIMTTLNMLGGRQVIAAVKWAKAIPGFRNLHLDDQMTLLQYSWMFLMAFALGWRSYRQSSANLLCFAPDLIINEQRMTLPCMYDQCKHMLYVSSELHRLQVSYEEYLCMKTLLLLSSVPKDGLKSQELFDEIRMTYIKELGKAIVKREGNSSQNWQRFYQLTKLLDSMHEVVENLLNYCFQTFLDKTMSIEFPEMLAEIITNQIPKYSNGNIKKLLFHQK

For the compound `CCNc1nc(Cl)nc(NC(C)C)n1`, the call in [1], in assay [2], in assay [3], in assay [4], in assay [5] and in assay [6] was inactive. Besides, the result in assay [7], in assay [8], in assay [9], in [10], in assay [11] and in [12] was inactive. The outcome in [13], in assay [14], in [15], in assay [16] and in [17] was inactive.
The term AC50 denotes the concentration giving half of the maximal activity seen. In the case of `COc1nc(NC(C)C)nc(NC(C)C)n1`, the outcome in [2], in [3], in [18], in assay [4], in assay [5] and in [6] was inactive. The call in [7], in [8], in assay [19], in assay [9], in [10] and in assay [11] was inactive. Further, the call in assay [12], in assay [13], in assay [14], in [15], in [16] and in assay [17] was inactive. Also, in [14], the AC50 is 41.1 µM (active).
Take `COC(=O)C(C)Oc1ccc(Oc2ccc(Cl)cc2Cl)cc1` (stereo unspecified): the outcome in [2], in assay [3], in assay [18], in assay [4], in assay [5] and in [6] was inactive. Further, the compound was called inactive in assay [7], in assay [8], in assay [19], in [9], in assay [10] and in [11]. For the same compound, the result in [12], in assay [13], in assay [14], in assay [15] and in assay [16] was inactive. In addition, the concentration at half-maximal activity (AC50) in assay [17] was 25.7 µM (active) and 20 µM (active) and 13.3 µM (active).
Take `COC(=O)C=C(C)OP(=O)(OC)OC`: the compound was called inactive in [2], in [3], in [18], in assay [5], in assay [6] and in assay [8]. The compound was called inactive in [19], in [9], in [10], in [11], in assay [14] and in assay [15]. Further, the outcome in assay [16] and in [17] was inactive. Besides, the AC50 in assay [13] was 50 µM (active).
In the case of `CCOP(=S)(OCC)SCn1c(=O)oc2cc(Cl)ccc21`, the compound was called inactive in [1], in [3], in assay [18], in [4], in assay [5] and in [7]. Also, the call in assay [8], in assay [19], in assay [9], in assay [10], in assay [11] and in assay [15] was inactive. For the same compound, the outcome in assay [16] and in [17] was inactive. The AC50 in [13] is 16 µM (active); in [14], 14.1 µM (active).
Turning to `Cc1cc(Cl)ccc1OCC(=O)O`, the outcome in [1], in assay [3], in assay [4], in [5], in assay [6] and in assay [7] was inactive. The call in [8], in assay [19], in [9], in assay [10], in assay [11] and in assay [13] was inactive. In addition, the outcome in assay [14], in assay [15], in assay [16] and in assay [17] was inactive.
